Screening data deposited in PubChem BioAssay by National Center for Advancing Translational Sciences (NCATS).
AMA1 RON2 block: disrupts binding of P. falciparum AMA1 to RON2; AlphaScreen AMA1-biotinylated RON2 peptide binding; Potency, µM (top dose mostly 58.2 µM), for inactives: at the highest dose activity change, negative = inhibition, usual class: inhibitors; actives 0.2% (n = 360,000);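 note: potency is the fitted concentration of half-maximal effect; 0% = vehicle wells and -100% = peptide control; nearly all actives have a fitted effect of over 45% in size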
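AMA1 (3D7) with his tag at 25 nM final met compounds first, then biotinylated RON2 peptide at 25 nM; detection used donor plus acceptor beads, 10 µg/mL apiece, read by AlphaScreen after 30 min at room temperature.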
Pf growth 96h: inhibits malaria parasite growth, 96 h; AID 504834; P. falciparum luciferase reporter growth, 96 h; Potency, µM (titrated, usually from 28.7 µM), without a hit: at the top dose activity change, negative = inhibition, actives largely listed as inhibitors; actives 6.9% (n = 320,000); note: potency is the fitted concentration of half-maximal effect; % is set by controls: 0 for no effect and ±100 for the full control effect
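Readout is luminescence from an integrated firefly luciferase in P. falciparum. Red cells, 2% hematocrit and 0.05% parasitemia final, were cultured with compound through two parasite generations (96 hours) at 37 C, 5% CO2.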
Pf growth 48h: P. falciparum growth inhibition at 48 hours (one generation). P. falciparum luciferase growth in erythrocytes, 48 h. Potency, µM (doses to about 28.7 µM), for inactives: at the top dose activity change, negative = inhibition, most hits filed as inhibitors. actives 5.9% (n = 310,000). AID 504832; note: potency is the fitted concentration of half-maximal effect; % is set by controls: 0 for no effect and ±100 for the full control effect
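Luminescence readout; reporter = integrated firefly luciferase in P. falciparum. RBC culture at 2% hematocrit, 0.1% parasitemia final, 37 C/5% CO2; decreased signal taken as growth inhibition.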
SARS PLpro yeast: inhibitors of SARS-CoV papain-like protease in yeast; S. cerevisiae expressing SARS-CoV PLpro, growth rescue; actives 0.19% (n = 330,000); AID 485353; Potency, µM (series often up to 32.9 µM), for inactives: at the highest dose activity, positive = growth rescue, actives largely listed as activators; calls by dose curve; note: potency is the fitted concentration of half-maximal effect; 0% is about no effect; nearly all actives have a fitted effect of over 55% in size
Shiga toxin inh: blocks Shiga toxin action in Vero cells; Vero cells, Shiga toxin protein synthesis inhibition reporter; inhibition, % at 38.7 µM; actives 9.2% (n = 290,000); in the data active = inhibition mostly above about 28%, no sharp cut-off; inactive = mostly below about 43%; note: 0% is about no effect
CHX counter: affects cycloheximide protein synthesis inhibition readout, counter-screen; cell reporter, cycloheximide protein synthesis inhibition counterscreen; max response, %; actives 12% (n = 300,000); AID 2314; in the data active = max response mostly above about 13%, no sharp cut-off; inactive = mostly below about 14%; note: read at 38.3 µM for the half of the compounds with a filed dose; 0% is about no effect
Starred values were filed as active, the others as inactive; ? = inconclusive; nt = not tested or not shown; [ ] = remark or other dose. Rows were chosen to be rich in hits. Some 19% of all compounds tested hit in one or more screens of this group. Unless noted, calls come from the whole dose curve; as a rule, active = well fitted curve in the direction sought with a large enough effect; inconclusive = small, poorly fitted or top-dose-only effect, or another doubt; inactive = no such curve, though single readings can be large; an effect the other way counts as inactive or inconclusive.

SMILES	AMA1 RON2 block	Pf growth 96h	Pf growth 48h	SARS PLpro yeast	Shiga toxin inh	CHX counter
COc1cc(OC)cc(-c2nnc(SCc3cccnc3)o2)c1	-2%	?	0%	9%	12	17*
COC(=O)C1=C(C)NC(=O)/C1=C\c1ccco1	-11%	34%	0%	-5%	0	11
Cc1ccc(CNC(=O)CNC(=O)c2ccc(C(C)(C)C)cc2)n1C	1%	nt	nt	2%	nt	nt
COC(=O)c1nc(Cl)c(Cl)c(N)c1Cl	-3%	25%	10µM*	3%	-7	3
CN(C)c1ccc(/C=C/C(=O)c2ccc3c(c2)OCO3)cc1	77%	121%	150%	4%	nt	nt
COc1ccc(-c2csc(NC(=O)c3cccs3)c2C(=O)O)cc1OC	-5%	-4%	?	-1%	28*	28
O=C(COC(=O)Cc1c[nH]c2ccccc12)Nc1c(Cl)cccc1C(F)(F)F	9%	4%	?	-1%	nt	nt
O=C(NCc1ccc2c(c1)OCO2)Nc1ccc([N+](=O)[O-])cc1	5%	?	?	1%	-2	3
CC[C@@]12C(=O)N(c3ccc(OC)cc3)C(=O)N1[C@H](c1cccc(C)c1)[C@@H]1C(=O)N(Cc3ccccc3)C(=O)[C@@H]12	-10%	13µM*	?	-3%	-2	-2
Cc1ccc(OCCOc2cccc(C=C3C(=O)NC(=O)NC3=O)c2)c(C)c1	44%	17%	159%	0%	110*	110*
O=C(COC(=O)[C@H](Cc1ccccc1)NC(=O)c1cccs1)Nc1c(Cl)cccc1Cl	-3%	34%	9%	-12%	-13	-4
CN(C)CCCN(C(=O)c1ccc(C(=O)c2ccccc2)cc1)c1nc2cc3c(cc2s1)OCCO3	9%	?	?	2%	19	-3
Cc1[nH]ncc1-c1ccccc1Cl	-1%	27%	-8%	1%	-3	-2
COc1ccccc1C1CC(c2ccc(NS(C)(=O)=O)cc2)=NN1C(=O)c1ccccc1 (stereo unspecified)	-1%	?	2.1µM*	0%	9	8
C/C(=N/NC(=O)OC(C)(C)C)c1ccco1	11%	53%	92%	-5%	66*	29*
CN(C)c1ccc(Cl)cc1N	7%	-19%	-35%[1.15 µM]	0%	11	-4
CC(C)(C)[C@H]1C=C(C(=O)Nc2ccccc2)O[C@@H](OCc2ccc(CO)cc2)C1	9%	?	?	-3%	18	12*
O=C1CCN(CCc2ccccc2)CCN1CCSc1ccccc1	9%	107%	7%	2%	27	23*
CCCCCCNC(=O)CC(c1ccccc1)c1cc(Br)ccc1O (stereo unspecified)	2%	?	12µM*	-82%	6	-6
COc1ccc(-c2ncc(CN3CCN(CCC(C)C)C(CCO)C3)cn2)cc1 (stereo unspecified)	-8%	?	0%	1%	66*	33*
COc1ccc(-c2cc(C(=O)Oc3ccc([N+](=O)[O-])cc3)c3ccccc3n2)cc1	-3%	13µM*	-4%	-6%	3	10
N=c1n(CC(=O)c2ccc([N+](=O)[O-])cc2)c2ccccc2n1Cc1ccccc1Cl	-11%	?	?	-5%	2	-5
Cc1cc(C)c(C)c(S(=O)(=O)NCc2ccc(C(=O)N3CCCC3)cc2)c1C	-11%	?	6.6µM*	18%	-7	0
COc1ccc(/C=N/NC(=O)c2cccnc2)cc1CN1CCCc2ccccc21	?	-17%	?	-2%	2	3
O=C(c1ccc(COc2ccccc2Br)o1)N1CCN(c2ccccn2)CC1	-15%	74%	10%	-9%	-12	2
SMILES	AMA1 RON2 block	Pf growth 96h	Pf growth 48h	SARS PLpro yeast	Shiga toxin inh	CHX counter
O=C(Cc1ccccc1)Nc1ccc2oc(=O)ccc2c1	-8%	-3%	31%	-1%	21	13*
c1ccc(N2CCOCCOCCOCCOCC2)cc1	-13%	33%	-3%	0%	4	2
N=c1oc2ccccc2cc1C(=O)Nc1ccccc1	15%	?	0%	-1%	116*	46*
COc1ccc(C(=O)NC(=S)NCCc2ccccc2)cc1	-19%	22%	12%	1%	22	-1
N=c1oc2cc(O)ccc2cc1C(=O)Nc1ccccn1	nt	-2%	12%	0%	52*	14*
O=C(O)C1C2CCCCC2=C2CCCCC2C1C(=O)Nc1nccs1 (stereo unspecified)	-3%	nt	nt	nt	nt	nt
CCOc1ccc(CN(C)CC(=O)Nc2ccc3c(c2)CCC3)cc1OC	-22%	-11%	-13%	0%	-7	-1
CN(C)/C=C(\C#N)C(=O)N/N=C/c1ccccc1	4%	174%	207%	1%	96	27*
CC(C)(C)n1ncc2c(=O)n(CC(=O)NCc3ccco3)cnc21	-4%	12%	291%	-13%	67*	46*
c1ccc(CC2CCN(C(c3cccs3)c3nnnn3C3CCCC3)CC2)cc1 (stereo unspecified)	-4%	nt	1.9µM*	-6%	-12	0
CC1CCCC2(C1)NC(=S)c1c(sc3c1CCCC3)N2 (stereo unspecified)	53%	5.2µM*	nt	-1%	57	15*
CN(C)CCN(C(=O)c1ccc(C(=O)c2ccccc2)cc1)c1nc2cc3c(cc2s1)OCCO3	0%	3%	27%	1%	81*	36*
O=C(Nc1ccc(F)cc1)C(c1cc2ccccc2o1)N1CCN(CC(=O)N2CCCC2)CC1 (stereo unspecified)	-3%	nt	nt	nt	nt	nt
CN(C)CCNc1ncnc2c1sc1nc(N3CCOCC3)c3c(c12)CC(C)(C)SC3	?	?	?	1%	-15	-8
COC(=O)c1cc2occc2n1CC(=O)Nc1ccc(OC)c(OC)c1OC	2%	135%	nt	9%	2	-3
Cc1ccc(OCCn2cncn2)c([N+](=O)[O-])c1	-3%	?	6%	2%	14	-4
O=C1NC(Cc2ccc(O)cc2)c2nc3ccc(Br)cc3c(=O)n2-c2ncccc21 (stereo unspecified)	13%	nt	nt	nt	nt	nt
CC(Cc1ccccc1)C(=O)NCc1nc2ccccc2s1 (stereo unspecified)	32%	10%	57%	-17%	30*	19*
O=C(OCc1cn([C@@H]2CN(C(=O)C3CCCCC3)[C@@H](c3ccc(Cl)cc3)C[C@H]2O)nn1)c1ccccc1	3%	nt	nt	nt	nt	nt
c1ccc(-c2ccc(-c3nc(-c4cccnc4)no3)cc2)cc1	4%	14%	nt	2%	35	33*
COc1ccc(-c2cnc(SCC(=O)Nc3cc(C)on3)n2Cc2ccco2)cc1	-29%	nt	?	-4%	33	-6
